Results on 11 compounds are retold here after PubChem BioAssay.

Active and inactive are the calls of the source. Unless noted, how the calls were made is not given here.

Assay [1] in a line: HepG2 liver cancer cell viability effects, profiling panel, resazurin fluorescence, 24 h, PK04 Diversity Set (AID 1172). Further: test concentration not given here. The conditions noted are these: higher = more signal.
Assay [2] is described as follows: basal S. cerevisiae growth modulation, no modifier, primary screen, OD600, strain BY4716, 24 h, basal condition (AID 1173). The settings on record: OD600, 24 h, higher = more signal, called active from +8 up or from −8 down.
Assay [3] is described as follows: MM1S myeloma cell viability, profiling panel, resazurin fluorescence, basal, 24 h, PK04 Diversity Set (AID 1174).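 Further: MM1S multiple myeloma cell line; test concentration not given here.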 The conditions noted are these: higher = more signal, called active from +8 up or from −8 down. (In general: The colour change of resazurin is a common sign of viable cells or microbes.)
In assay [4] the target is Dihydroorotate dehydrogenase (quinone), mitochondrial (Plasmodium falciparum (isolate 3D7)) (UniProt Q08210). Description: PfDHODH enzyme inhibitors, primary screen, biochemical, C-terminal His tag, absorbance 600 nm (AID 1175).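 Further: recombinant parasite enzyme with a five histidine tag at its C terminus; test concentration not given here.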 The conditions noted are these: DCIP absorbance 600 nm, higher = more signal, called active from +8 up or from −8 down.
A short description of assay [5]: P. aeruginosa biofilm formation inhibitors, primary screen, strain PAO1, LB-PBS medium, absorbance 600 nm (AID 1176). Further: test concentration not given here. The conditions noted are these: P. aeruginosa PAO1 growth/biofilm, A600, 12 h; higher = more signal.
A short description of assay [6]: S. cerevisiae RM11-1a growth modifiers, primary screen, strain RM11-1a, OD600, basal, 24 h (AID 1177).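 Further: cultures grown under basal conditions with no added stressor; test concentration not given here.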 The settings on record: OD600, 24 h, higher = more signal, called active from +8 up or from −8 down.
Assay [7] in a line: E. coli acrAB mutant growth effects, primary screen, E. coli filamentation inducers, strain DRC39, OD650, 24 h (AID 1178).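 Further: growth measured as culture turbidity by optical density at 650 nm; test concentration not given here.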 The settings on record: higher = more signal, called active from +8 up or from −8 down.
Assay [8] can be described thus: E. coli acrAB mutant growth effects, primary screen, E. coli filamentation inducers, strain DRC39, OD650, 48 h (AID 1179).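 Further: screen aims at cell division blockers that make cells filament.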 The settings on record: E. coli DRC39 delta-acrAB growth, higher = more signal, called active from +8 up or from −8 down.
A short description of assay [9]: RPMI8226 myeloma cell viability, profiling panel, resazurin fluorescence, basal, 24 h, PK04 Diversity Set (AID 1180).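 Further: RPMI8826 multiple myeloma cell line at 5000 cells per well; test concentration not given here.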 The settings on record: higher = more signal.
Assay [10] deals with E3 ubiquitin-protein ligase XIAP (Homo sapiens) (UniProt P98170). Description: XIAP binders, primary screen, biophysical, small-molecule microarray, fluorescence 635 nm (AID 1181).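 Further: score merges 667 nm emission and signal to noise over triplicate slides.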 The conditions noted are these: small-molecule microarray binding, higher = more signal.
Chain of E3 ubiquitin-protein ligase XIAP (Homo sapiens) (P98170 whole entry, looked up): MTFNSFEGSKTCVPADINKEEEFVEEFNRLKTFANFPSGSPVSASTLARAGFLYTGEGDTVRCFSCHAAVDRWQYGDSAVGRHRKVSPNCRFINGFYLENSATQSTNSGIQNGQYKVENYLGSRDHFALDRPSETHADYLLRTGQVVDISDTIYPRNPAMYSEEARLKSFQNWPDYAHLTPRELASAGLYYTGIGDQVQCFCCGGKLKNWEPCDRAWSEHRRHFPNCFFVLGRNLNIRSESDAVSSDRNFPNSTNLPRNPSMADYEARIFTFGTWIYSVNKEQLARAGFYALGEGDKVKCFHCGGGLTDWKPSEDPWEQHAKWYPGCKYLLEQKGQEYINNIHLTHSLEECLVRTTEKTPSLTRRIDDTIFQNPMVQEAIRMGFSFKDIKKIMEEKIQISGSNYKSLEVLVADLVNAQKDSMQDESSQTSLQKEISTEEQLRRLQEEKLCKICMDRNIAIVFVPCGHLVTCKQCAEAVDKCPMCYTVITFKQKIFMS

Chain of Dihydroorotate dehydrogenase (quinone), mitochondrial (Plasmodium falciparum (isolate 3D7)) (Q08210 whole entry, looked up): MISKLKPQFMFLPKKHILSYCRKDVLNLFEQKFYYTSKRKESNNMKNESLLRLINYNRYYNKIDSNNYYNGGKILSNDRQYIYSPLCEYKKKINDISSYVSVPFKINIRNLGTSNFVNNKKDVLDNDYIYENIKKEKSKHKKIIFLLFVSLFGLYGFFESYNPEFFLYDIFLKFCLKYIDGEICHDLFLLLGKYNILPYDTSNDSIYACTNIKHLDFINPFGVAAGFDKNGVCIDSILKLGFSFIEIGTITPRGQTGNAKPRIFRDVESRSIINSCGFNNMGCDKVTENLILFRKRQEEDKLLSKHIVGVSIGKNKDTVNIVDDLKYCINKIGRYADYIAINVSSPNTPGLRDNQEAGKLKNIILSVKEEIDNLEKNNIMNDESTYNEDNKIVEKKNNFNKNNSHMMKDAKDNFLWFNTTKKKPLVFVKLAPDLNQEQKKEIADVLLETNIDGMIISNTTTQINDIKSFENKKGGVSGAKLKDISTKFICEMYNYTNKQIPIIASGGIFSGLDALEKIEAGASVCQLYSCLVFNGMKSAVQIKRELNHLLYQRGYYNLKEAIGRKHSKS

`O=C1O[C@H](c2ccccc2)[C@H](c2ccccc2)N2[C@H]1[C@@H](C(=O)N1CCN(c3ncccn3)CC1)[C@]1(C(=O)Nc3ccc(C#CCCO)cc31)[C@H]2c1ccc(O)cc1`: the z-score is 0.0071 in assay [1]; 0.298 (inactive) in [2]; 0.34 (inactive) in assay [3]; 0.462 (inactive) in assay [5]; 0.254 (inactive) in [6]; -0.386 (inactive) in assay [7]. The z-score in assay [8] was -0.395 (inactive); in assay [9] it was 0.186. Further, the composite z-score is 0.438 (inactive) in assay [4] and -0.088 in [10].
Consider `C=CCNC(=O)[C@H]1[C@@H]2C(=O)O[C@@H](c3ccccc3)[C@@H](c3ccccc3)N2[C@@H](c2ccc(OCCO)cc2)[C@]12C(=O)Nc1ccccc12`, for which the z-score in assay [1] is 0.429; in assay [2], 0.997 (inactive); in assay [3] it was 1.13 (inactive); in assay [5] it was -0.172 (inactive); in assay [6], 1.69 (inactive); in assay [7], 0.237 (inactive). Also, the z-score in [8] was -0.564 (inactive); in [9], 0.608. The composite z-score in [4] was -0.26 (inactive); in [10] it was 0.347.
Consider `C=CCOC(=O)[C@@H]1[C@H]2C(=O)O[C@H](c3ccccc3)[C@H](c3ccccc3)N2[C@H](c2ccc(OCCOC(=O)[C@H]3C[C@H]4C(=O)N[C@@H](CCCCN(C)C)C(=O)N4[C@H]3c3ccc(O)cc3)cc2)[C@@]12C(=O)Nc1ccc(I)cc12`, for which the z-score in assay [1] is -0.148; in [2], -0.679 (inactive); in [3] it was -0.467 (inactive); in [5], 1.34 (inactive); in assay [6], 1.6 (inactive); in assay [7], -0.466 (inactive). In addition, the figures for the z-score in [8] and in assay [9] were 0.236 (inactive) and -0.431, respectively. Also, the composite z-score in assay [4] is -2.47 (inactive); in assay [10], -0.224.
In the case of `CC(C)C(CO)N1C(=O)[C@@H]2C3C(=O)OCCC/C=C\[C@H]3OC23C=CCN(Cc2ccccc2)C(=O)[C@@H]13` (stereo not given in full), the z-score in [1] is 0.49; in assay [2] it was -0.612 (inactive); in assay [3], 0.607 (inactive); in assay [5], -1.03 (inactive); in assay [6], -0.0566 (inactive); in [7] it was 1.15 (inactive). Moreover, the z-score in assay [8] was 0.755 (inactive); in assay [9], 1.14. The composite z-score in assay [4] was -0.479 (inactive); in assay [10], -0.166.
Consider `[N-]=[N+]=Nc1ccccc1[C@@H]1OC(c2ccc(OCCCO)cc2)=N[C@]1(Cc1ccccc1)C(=O)NCCN1CCOCC1`, for which the z-score in assay [1] was -0.158; in [2], -2.57 (inactive); in assay [3], -1.37 (inactive); in [5], -0.441 (inactive); in assay [6], -0.158 (inactive); in assay [7], 0.826 (inactive). The z-score was -0.382 (inactive) in assay [8] and -1.73 in [9]. The composite z-score in assay [4] was 0.417 (inactive); in [10], -0.0663.
`CC(C)NC(=O)[C@@H]1c2ccccc2C(=O)N(Cc2ccccc2C(F)(F)F)[C@H]1c1ccc(CO)cc1`: the z-score in assay [1] was 0.994; in assay [2], -0.249 (inactive); in [3], 0.711 (inactive); in [5], 0.441 (inactive); in [6] it was -0.227 (inactive); in assay [7], 0.296 (inactive). Moreover, the z-score is 0.0644 (inactive) in assay [8] and 0.616 in assay [9]. Also, the composite z-score in assay [4] was 0.0482 (inactive); in assay [10], -0.135.
For the compound `CN(C)CCCC[C@@H]1NC(=O)[C@H]2C[C@@H](C(=O)O)[C@@H](c3ccc(O)cc3)N2C1=O`, the z-score in assay [1] is -0.401; in assay [2] it was -1.23 (inactive); in assay [3] it was 0.41 (inactive); in assay [5], 1.5 (inactive); in assay [6] it was -0.304 (inactive); in [7], 0.679 (inactive). The results for the z-score in assay [8] and in assay [9] were -0.454 (inactive) and -0.34, respectively. The composite z-score was -0.676 (inactive) in [4] and 2.02 in [10].
As for `CC(C)(C)N1CC=CC23O[C@@H]4C=CCOC(=O)[C@@H]4[C@H]2C(=O)N(CCO)[C@@H]3C1=O` (stereo not given in full), the z-score in assay [1] is -0.237; in assay [2], 0.377 (inactive); in assay [3] it was -0.0504 (inactive); in assay [5] it was -0.994 (inactive); in assay [6], 0.0505 (inactive); in [7], 0.0531 (inactive). Besides, the z-score is -0.147 (inactive) in assay [8] and -0.167 in assay [9]. Moreover, the composite z-score in assay [4] is -0.0529 (inactive); in [10], -0.0969.
As for `CC(=O)NCCCC[C@@H]1NC(=O)[C@H]2C[C@@H](C(=O)NCCCCCCNC(=O)CS)[C@@H](c3cccc(OCCO)c3)N2C1=O`, the z-score is -0.0625 in assay [1]; 0.535 (inactive) in assay [2]; -0.469 (inactive) in assay [3]; 0.339 (inactive) in assay [5]; 1.05 (inactive) in assay [6]; 0.0843 (inactive) in [7]. For the same compound, the z-score in [8] is -0.264 (inactive); in [9], -0.737. Further, the composite z-score in assay [4] was 0.929 (inactive); in [10], 0.0593.
In the case of `C=CCC(OC(C)=O)[C@@H]1[C@@H](N(Cc2cccc3ccccc23)C(=O)Cc2ccc(OC)cc2)c2cc(OCCCO)ccc2N1C(=O)c1ccc2ccccc2c1` (stereo not given in full), the z-score in assay [1] was 0.74; in [2] it was -1.57 (inactive); in [3] it was 0.435 (inactive); in assay [5] it was -0.37 (inactive); in assay [6], -0.958 (inactive); in assay [7], 1.22 (inactive). Also, the z-score in assay [8] was 0.56 (inactive); in assay [9] it was 1.17. The values for the composite z-score in [4] and in assay [10] were -0.775 (inactive) and -0.123, respectively.
As to `COc1ccc([Si](C)(C)[C@@H]2[C@@H](CC(=O)N(CCO)Cc3ccccc3)O[C@]3(C(=O)N(Cc4ccc(N5C(=O)c6cccc7cccc5c67)cc4)c4ccccc43)[C@H]2C)cc1`, the z-score in [1] was -1.17; in assay [2], 1.21 (inactive); in assay [3], -1.48 (inactive); in assay [5] it was 1.56 (inactive); in assay [6] it was 2.5 (inactive); in assay [7], 0.302 (inactive). For the same compound, the z-score was -0.22 (inactive) in [8] and -1.85 in [9]. In addition, the composite z-score in assay [4] was -0.992 (inactive); in assay [10], 0.237.
